VACV Venus inh = qHTS for Stage-Specific Inhibitors of Vaccinia Orthopoxvirus: Venus Reporter Primary qHTS | Vaccinia virus Venus reporter expression, fluorescence | Potency, µM (doses to about 36.5 µM), without a hit: at the highest dose activity change, negative = inhibition, hits mostly inhibitors | 0.46% of 330,000 active; calls by dose curve; tested in A549 cells; further: potency means the concentration at half of the fitted maximal effect; nearly all actives have a fitted effect of over 30% in size
LmPK inh = qHTS Assay for Inhibitors of Leishmania Mexicana Pyruvate Kinase (LmPK) | purified LmPK, Kinase-Glo ATP luminescence, 1 h | Potency, µM (top dose mostly 57.5 µM), inactives show at the highest dose activity change, negative = inhibition, usual class: inhibitors | 0.37% of 290,000 active | AID 1721, 2009; further: potency means the concentration at half of the fitted maximal effect
Target sequence (Q27686 whole entry, looked up): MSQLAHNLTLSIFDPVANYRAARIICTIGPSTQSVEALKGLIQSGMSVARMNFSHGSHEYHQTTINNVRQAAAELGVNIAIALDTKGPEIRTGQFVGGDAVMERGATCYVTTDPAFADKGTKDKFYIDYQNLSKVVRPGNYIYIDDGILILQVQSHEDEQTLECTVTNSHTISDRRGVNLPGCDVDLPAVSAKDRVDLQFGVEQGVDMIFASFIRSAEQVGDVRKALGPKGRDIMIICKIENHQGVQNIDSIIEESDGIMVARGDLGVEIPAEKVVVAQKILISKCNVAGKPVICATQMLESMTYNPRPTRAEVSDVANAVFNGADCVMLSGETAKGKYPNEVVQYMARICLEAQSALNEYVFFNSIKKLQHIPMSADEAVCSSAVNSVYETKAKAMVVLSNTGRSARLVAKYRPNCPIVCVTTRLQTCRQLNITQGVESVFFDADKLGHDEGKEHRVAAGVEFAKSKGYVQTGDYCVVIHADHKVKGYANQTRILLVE
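Purified LmPK (0.1 nM) converted ADP (0.1 mM) to ATP with PEP (0.5 mM) in imidazole buffer pH 7.2 with KCl and MgCl2, 1 h at room temperature. ATP was read by Kinase-Glo luminescence; data normalized to uninhibited and no-enzyme controls.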
Tb PYK inh = qHTS of Trypanosoma Brucei Inhibitors. 0.12% of 410,000 active. Potency, µM (highest dose often 76.8 µM), for the others: at the top dose activity, negative = inhibition, actives largely listed as inhibitors. TbPYK enzyme, Kinase-Glo Plus ATP luminescence, 45 min; further: potency means the concentration at half of the fitted maximal effect; nearly all actives have a fitted effect of over 50% in size
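Readout: single end-point luminescence (Kinase-Glo Plus, 10 min). Reaction conditions were TbPYK/substrate plus 130 uM ADP, 45 min at RT, pH 7.2 TEA buffer. No-enzyme wells served as controls, and data were normalized before concentration-response fitting.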
Vaccinia mCherry = qHTS for Stage-Specific Inhibitors of Vaccinia Orthopoxvirus: mCherry Reporter Primary qHTS | Vaccinia virus mCherry reporter infection, fluorescence | Potency, µM (doses to about 36.5 µM), inactives show at the highest dose activity change, negative = inhibition, hits mostly inhibitors | 0.63% of 310,000 active | AID 720579, 2013; calls by dose curve; tested in A549 cells; further: potency means the concentration at half of the fitted maximal effect; nearly all actives have a fitted effect of over 35% in size
HCMV inh = qHTS Assay for inhibitors of the human cytomegalovirus (HCMV); HFF cells, HCMV-luciferase reporter, 72 h; stronger effect = lower value; activity change, negative = inhibition, % at 57.5 µM; 4.5% of 410,000 active; AID 1259415, 2018; in the data active means activity change below about -60%; inconclusive means no clear call, values can overlap the other calls; inactive means above about -39%
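Two-dose cell screen: HFF monolayers treated with compounds and infected with luciferase-expressing HCMV at 1 PFU/cell, 72 h at 37C, then lysed for luciferase measurement.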
Starred values were filed as active, the others as inactive; i = inactive; ? = inconclusive; · = no result given; + = active, no number; [ ] = remark or other dose. A selection: hits, their analogues and other compounds. The true share with any hit is near 5%. Unless noted, the call rests on the fitted dose curve; in most records, active means well fitted curve in the direction sought with a large enough effect; inconclusive means small, poorly fitted or top-dose-only effect, or another doubt; inactive means no such curve, though single readings can be large; an effect the other way counts as inactive or inconclusive. On the % scale 0 is the no-effect control and ±100 the full control effect.

SMILES | VACV Venus inh | LmPK inh | Tb PYK inh | Vaccinia mCherry | HCMV inh
COC(=O)c1ccc2nc(-c3ccco3)c(Cc3ccc(OC)cc3C)n2c1 | -0.2% | · | 14.1µM* | i | 71.4
Cc1ccc(C)c(N2CCN(C(=O)Nc3ccc4c(c3)N(C)C(=O)CS4)CC2)c1 | ? | 8.2% | 1.3% | -20.2% | -15.9
CN1CCN(S(=O)(=O)c2cccc(C(=O)Nc3cc(C(F)(F)F)ccc3N3CCCCC3)c2)CC1 | -13.3% | · | -1.9% | -8.0% | -11.3
O=C(Cn1cccc1C(=O)c1ccccc1)NCCC1=CCCCC1 | 3.5% | 6.7% | 2.8% | -9.6% | -64.3*
CCN1CCN(/C=N/c2nc3c(s2)CCCC3)CC1 | -7.1% | -2.0% | -15.8% | i | -68.9*
Cn1nc(OCC(N)=O)ccc1=O | -6.1% | -0.1% | 2.0% | -6.3% | -24.1
COc1cc(OC)c(C2CC(=O)N3CN(c4ccccc4)CSC3=C2C#N)cc1OC (stereo not given) | · | 8.0% | 8.91µM* | · | 19.8
Cn1c(=O)n(Cc2ccccc2Br)c2ccccc21 | -20.9% | 3.1% | 2.8% | -28.1% | -61.8*
CCCCC[C@]12Cc3ccccc3C(O1)c1c(cc(C)oc1=O)O2 | · | -5.0%[11.5 µM] | · | · | ·
CC(C)C(=O)NC(c1ccc(Cl)cc1Cl)c1ccc2cccnc2c1O (stereo not given) | · | 8.6% | -3.4% | · | -104.4*
COc1ccc(NC(=O)CCS(=O)(=O)c2cc3c4c(c2)CCN4C(=O)CC3)cc1OC | -5.7% | · | 2.3% | -4.7% | 5.2
Cc1ccc(S(=O)(=O)CCC(=O)OCC(=O)NCCc2ccc(F)cc2)cc1 | -13.3% | · | -8.2% | i | -31.3
O=C(Nc1cccc(Cl)c1)Nc1nnc(CC2=CCCCC2)s1 | · | 0.5% | -0.9% | · | -98.4*
CCC(=O)n1nc(-c2ccc(Cl)cc2)nc1NCc1ccccc1 | -24.8% | 4.0% | -2.2% | -17.3% | ?
COC(=O)c1ccc(-c2nc(O)c3cnccn23)cc1 | 9.8% | -1.0% | 0.3% | 2.4% | 8.2
COc1ccccc1C1CC(c2c(-c3ccccc3)c3cc(Cl)ccc3[nH]c2=O)=NN1S(C)(=O)=O (stereo not given) | 11.2µM* | 3.4% | 4.2% | 11.2µM* | 8.8
Nc1cc(-c2ccc(OC(F)(F)F)cc2)nn1-c1ccc(Cl)c(Cl)c1 | -17.2% | 3.9% | 0.1% | i | -65.6*
O=C(O)Cc1sc(Nc2ccccc2Cl)nc1-c1ccccc1 | -3.0% | · | -9.7% | 1.8% | -61.0*
Cc1c(-c2ccccc2)nc2ccccc2c1C(=O)Oc1ccc([N+](=O)[O-])cc1 | -7.3% | 3.3% | -10.6% | · | -76.0*
Cc1ccc(CNS(=O)(=O)c2c(C)[nH]c(C)c2C(=O)N2CCCCC2)o1 | 3.1% | -0.7% | 1.9% | i | -29.2
O=C(/C=C/c1cccc([N+](=O)[O-])c1)n1cnc2ccccc21 | -17.5% | -2.2% | -4.7% | -9.2% | -98.5*
Cc1ccc(NC(=O)c2ccc([N+](=O)[O-])cc2)cc1S(=O)(=O)N(C)C | -0.7% | 0.8% | -2.2% | -12.3% | ?
O=C(c1ccc(-c2ccc(Cl)cc2)o1)N1CCN(S(=O)(=O)c2cccs2)CC1 | · | · | 0.0% | · | -60.6*
COc1ccc(-c2csc(N)n2)cc1 | ? | -3.5% | -8.2% | 14.1µM* | -7.0
COc1ccc(NC(=O)COC(=O)c2ccc(S(=O)(=O)N3CCCCCC3)cc2)c(OC)c1 | -10.9% | · | -10.3% | i | -28.8
SMILES | VACV Venus inh | LmPK inh | Tb PYK inh | Vaccinia mCherry | HCMV inh
CCOc1ccc(N2Nc3n[nH]c(N)c3N2)cc1 | ? | -16.1% | -1.0% | 2µM* | 39.3
COc1ccc(-n2nc(C(=O)NCC(=O)NC3CCCC(C)C3C)c3ccccc3c2=O)c(OC)c1 (stereo not given) | -0.3% | 10.5% | -6.1% | -12.2% | -61.1*
O=C(CSc1cn(CC(=O)N2CCCC2)c2ccccc12)Nc1ccc(Cl)cc1 | -21.4% | · | -7.5% | -16.2% | -0.6
COC(=O)C=CC(=NNc1ccccc1)c1ccccc1 | -5.1% | · | 1.4% | ? | 46.3
CCCCn1c(N)c(N(CC)C(=O)c2cccs2)c(=O)[nH]c1=O | -4.2% | · | 2.2% | -3.4% | -60.5*
NC(=S)NN=Cc1nccc2c(C(F)(F)C(F)(F)C(F)(F)F)cccc12 | 1µM* | · | 2.5% | 0.316µM* | -98.7*
CCCS(=O)(=O)c1cnc(C2COc3ccccc3O2)nc1N (stereo not given) | -23.7% | ? | ? | i | -88.0*
CN1CCN(c2ccc(C(=O)c3cn(-c4ccc(F)c(Cl)c4)nn3)cc2)CC1 | -2.6% | -3.1% | -1.2% | -3.1% | -16.9
CC(C)Oc1ccc(S(=O)(=O)N2CCOCC2)cc1NC(=O)c1nn(C)c(=O)c2ccccc12 | · | · | 5.0% | · | -6.1
CC1=NN(c2ccccc2)C(=O)C1N=Nc1ccc(C)cc1 (stereo not given) | · | 8.6% | · | · | ·
Cc1noc2ncnc(Sc3ccccc3Cl)c12 | -23.5% | -1.6% | 4.0% | ? | -78.8*
COc1ccc(S(=O)(=O)N2CCCCCC2)cc1N(C)S(=O)(=O)c1ccc(C)cc1 | ? | 2.3% | 3.5% | -14.7% | -77.2*
CN(C)Cc1ccccc1-c1ccc2ncnc(NC3CC3)c2c1 | -28.2% | · | · | -29.1% | ·
CCCCn1c(N)c(N(CC)C(=O)c2ccncc2)c(=O)[nH]c1=O | · | · | -1.2% | · | 8.5
CCS(=O)(=O)c1ncc(Cl)c(C(=O)N(Cc2ccccc2)c2ccc(OC)cc2)n1 | -22.8%[7.34 µM] | · | -5.7% | -26.8%[7.34 µM] | -99.4*
c1ccc(-c2cc(NCCN3CCCCC3)c3ccccc3n2)cc1 | 11.2µM* | 1.7% | -1.1% | ? | -99.6*
CCCCOc1ncnc2c1[nH]c1ccc(F)cc12 | ? | 10.1% | -4.3% | ? | -94.3*
Cc1ccc(C)c(OCCCCn2cnc3ccccc3c2=O)c1 | · | 4.5% | 9.5% | · | 89.2
S=C(NCc1cccnc1)Nc1ccc(Oc2ccc(Cl)cc2)cc1 | ? | 0.1% | -2.8% | -14.3% | -61.3*
CCN1C(=O)/C(=C/c2ccc(N3CCCC3)cc2)NC1=S | 35.8% | -1.5% | -17.2% | -14.2% | -64.6*
COc1ccc(Br)cc1S(=O)(=O)NNC(=O)c1c(C)nc2ccccn12 | -6.2% | 3.7% | 1.0% | -3.8% | -38.3
O=C(OCn1nnc2ccccc2c1=O)C1=COCCO1 | -7.6% | 2.6% | -15.3% | -8.8% | 66.1
Cc1ccccc1C(=O)N/N=C/c1ccc(OCC(=O)N2CCCCC2)cc1 | -22.4% | -1.4% | -8.1% | i | -38.8
O=C(C[n+]1cc(-c2ccccc2)n2c1CCCCC2)c1ccc(Cl)cc1 | -12.8% | -3.2% | 1.0% | i | 5.1
CC(=O)N1c2ccc(S(=O)(=O)N3CCC(C(=O)Nc4cccc(C)n4)CC3)cc2CC1C (stereo not given) | · | 1.8% | 2.6% | · | -86.7*

Bioassay records deposited in PubChem BioAssay by National Center for Advancing Translational Sciences (NCATS).
